EPAC1 ag: activates human EPAC1 exchange factor; O95398; EPAC1 agonist qHTS, biochemical assay; response scale: 100% = response to 6.5 mM cAMP; Potency, µM (top dose mostly 154 µM), actives largely listed as activators; 0.073% of 360,000 active; further: nearly all actives have a fitted effect of over 60% in size
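EPAC1 100 nM, Rap1B–BODIPY-GDP 250 nM, unlabeled GDP 50 uM; compound titration; 5 min RT; kinetic read ex480/em540 at 5-min intervals ×30 min; data normalized to 6.5 mM cAMP agonist control.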
EPAC2 agonist: EPAC2 (human) agonism | EPAC2 activation, biochemical qHTS; response scale: 100% = 6.5 mM cAMP response | Q8WZA2 | Potency, µM (highest dose often 154 µM), most hits filed as activators | 0.079% of 360,000 active; further: nearly all actives have a fitted effect of over 50% in size
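Guanine nucleotide exchange by EPAC2 is measured as reduced fluorescence of BODIPY-GDP once it is released from 250 nM Rap1B. Plates are read kinetically for 30 min at room temperature; results are scaled to 6.5 mM cAMP.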
EPAC2 antag: antagonists of human EPAC2; Q8WZA2; EPAC2 GEF exchange of Rap1B-BODIPY-GDP, fluorescence; Potency, µM (highest dose often 114 µM), usual class: inhibitors; 0.18% of 360,000 active; AID 720708; further: nearly all actives have a fitted effect of over 45% in size
EPAC1 antagonist: antagonists of human EPAC1; 0.14% of 360,000 active; O95398; EPAC1 GEF assay, Rap1b-BODIPY-GDP exchange fluorescence; Potency, µM (titrated, usually from 115 µM), most hits filed as inhibitors; further: nearly all actives have a fitted effect of over 50% in size
Rango complex inh: Rango-importin beta binding inhibition; Potency, µM (series often up to 92.2 µM); Q14974; 0.031% of 340,000 active; Rango CFP/YFP FRET sensor + importin beta, 45 min; AID 540263; calls by dose curve; further: nearly all actives have a fitted effect of over 15% in size
Target sequence (Q14974 whole entry, looked up): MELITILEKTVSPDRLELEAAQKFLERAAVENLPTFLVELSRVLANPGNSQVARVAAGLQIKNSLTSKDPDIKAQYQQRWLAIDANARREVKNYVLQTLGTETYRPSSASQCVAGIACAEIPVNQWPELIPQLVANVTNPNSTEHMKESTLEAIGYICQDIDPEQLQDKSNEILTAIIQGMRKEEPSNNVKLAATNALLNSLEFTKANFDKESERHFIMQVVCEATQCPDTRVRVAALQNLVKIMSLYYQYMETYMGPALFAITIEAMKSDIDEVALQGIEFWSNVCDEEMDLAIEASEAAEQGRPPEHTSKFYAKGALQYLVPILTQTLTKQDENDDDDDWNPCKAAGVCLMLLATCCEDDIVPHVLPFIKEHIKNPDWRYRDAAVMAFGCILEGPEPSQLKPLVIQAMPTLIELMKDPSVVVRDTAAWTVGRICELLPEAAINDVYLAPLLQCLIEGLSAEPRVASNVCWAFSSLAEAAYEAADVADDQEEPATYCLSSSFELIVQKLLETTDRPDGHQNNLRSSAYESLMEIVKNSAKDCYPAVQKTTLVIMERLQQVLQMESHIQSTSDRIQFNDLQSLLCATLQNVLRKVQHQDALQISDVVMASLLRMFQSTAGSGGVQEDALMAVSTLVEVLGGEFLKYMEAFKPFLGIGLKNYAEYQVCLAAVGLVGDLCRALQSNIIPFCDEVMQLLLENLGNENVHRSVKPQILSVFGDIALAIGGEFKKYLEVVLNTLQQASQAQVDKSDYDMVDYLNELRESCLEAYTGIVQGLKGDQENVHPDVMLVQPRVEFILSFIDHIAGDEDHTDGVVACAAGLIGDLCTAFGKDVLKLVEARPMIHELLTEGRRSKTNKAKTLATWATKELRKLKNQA
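FRET biosensor Rango (snurportin 1 IBB between N-terminal EYFP and C-terminal Cerulean), 50 nM in PBS/1 mM DTT/0.02% Tween-20/0.1% BSA, preincubated 5 min RT with compound; 0.125 microM importin beta added, 45 min RT, CFP/YFP FRET ratio read.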
Rango dissoc inh: inhibition of RanGTP-driven Rango-importin beta dissociation; Biochemical FRET Rango-importin beta, RanGTP-induced dissociation; Potency, µM (titrated, usually from 46.1 µM); 0.071% of 340,000 active; calls by dose curve; further: nearly all actives have a fitted effect of over 45% in size
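FRET read at 45 min, room temperature: inhibitors block the CFP/YFP signal rise when RanGTP (0.6 uM Ran, 2 mM GTP, 0.2 uM RCC1) frees Rango (0.1 uM) from importin beta (0.25 uM). Pre-read after 5 min compound exposure flags interference.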
Hits are given with their value; . = inactive; ? = inconclusive; / = no result given. Hits are enriched below; roughly 0.43% of the tested compounds scored in any of these assays. Unless noted, the call rests on the fitted dose curve; in most records, active means well fitted curve in the direction sought with a large enough effect; inconclusive means small, poorly fitted or top-dose-only effect, or another doubt; inactive means no such curve, though single readings can be large; an effect the other way counts as inactive or inconclusive.

SMILES | EPAC1 ag | EPAC2 agonist | EPAC2 antag | EPAC1 antagonist | Rango complex inh | Rango dissoc inh
COc1cc(/C=C2/C(=N)N3C(=NC2=O)SN=C3S(C)(=O)=O)ccc1OS(=O)(=O)c1ccc(C)cc1 | . | . | ? | 50.1µM | ? | ?
CCc1cccc(NC(=O)COC(=O)/C=C/c2cccs2)c1 | 112µM | . | . | . | . | .
O=C(Nc1ccnn1C1CCN(CC(O)CO)CC1)C1CCCC1 (stereo not given) | . | . | . | . | . | .
CN(CC(=O)Nc1ccc(F)cc1)C(=O)COC(=O)C1CCN(c2ccc(C(F)(F)F)cn2)CC1 | 100µM | . | . | . | . | .
CCC1(C)Cc2nc3sc(C(=O)O)c(N)c3cc2CO1 (stereo not given) | . | . | . | . | ? | 18.4µM
Cc1ccc(C)c(/C=C/C(=O)c2ccccc(=O)c2O)c1 | . | . | . | . | ? | ?
O=C1/C(=C/C=C/c2ccco2)SC(=S)N1NS(=O)(=O)c1ccccc1 | . | . | ? | 100µM | ? | .
CN(C)CCCN(C(=O)c1ccc([N+](=O)[O-])s1)c1nc2cc3c(cc2s1)OCCO3 | . | ? | ? | . | . | .
COc1cc(/C=C2/SC(=S)NC2=O)ccc1OS(=O)(=O)c1ccc(C)cc1 | . | . | 39.8µM | 44.7µM | . | .
Nc1c(C(=O)c2ccccc2)sc2nsc(SCCN3CCOCC3)c12 | 89.1µM | ? | . | . | ? | ?
CC(C)(C)NC(=O)NC(=O)CN1CCN(S(=O)(=O)c2ccc3c(c2)CCCC3)CC1 | 56.2µM | . | . | . | . | .
CCOc1ccc(CCN2C(=O)C(=O)N([C@@H](Cc3ccccc3)CN3CCC[C@H]3CN3C(=O)C(=O)NC[C@@H]3Cc3ccc(O)cc3)C[C@@H]2Cc2ccc(O)cc2)cc1 | . | . | . | . | / | /
O=C(O)CCN1C(=O)/C(=C\c2cccc(Oc3ccccc3)c2)SC1=S | . | . | 79.4µM | ? | . | .
Cn1c(Cc2cccs2)nnc1SCc1nc2ccccc2[nH]1 | . | 10µM | . | . | . | .
CCc1ccc2c(c1)NC(=O)C2(C)Cc1ccccc1 (stereo not given) | . | . | . | . | / | /
COC(=O)CCC(=O)OC1(C)C(=O)C2=CN(c3ccccc3)C(c3ccc(OC)cc3)=CC2=C(Br)C1=O (stereo not given) | . | . | . | . | ? | 16.4µM
O=C(COC(=O)/C=C/c1cccs1)Nc1ccc(F)cc1 | . | . | . | . | . | .
CC(=O)c1sc2ccccc2c1OC(=O)c1ccco1 | . | . | . | . | ? | 25.9µM
CCOc1ccc(N2C(=O)/C(=C/c3ccccc3)N=C2SC)cc1 | . | . | . | . | . | .
COc1cc(OC)c(-c2cc(C(=O)O)ccc2OC)c(OC)c1 | . | . | . | 89.1µM | . | .
CCOc1ccc(NC(=O)CCC(=O)N/N=C/c2ccc3c(c2)OCO3)cc1 | . | . | . | . | . | .
COc1ccc(Sc2ccc(-c3nc4cnccn4c3NC3CCCCC3)cc2OC)cc1 | . | . | . | . | ? | ?
COc1ccc(/C=C2\N=C(SC)N(c3ccccc3OC)C2=O)cc1 | . | . | 17.8µM | . | ? | .
CCOc1cccc(C(=O)Nc2ccc3oc(Cc4ccc(Cl)cc4)nc3c2)c1 | . | 7.94µM | . | . | . | .
Cc1[nH][nH]c(=O)c1C(c1c(C)[nH][nH]c1=O)c1cn(Cc2cccc3ccccc23)c2ccccc12 | . | . | . | 89.1µM | . | .
Nc1cnccc1Oc1cccc(C(F)(F)F)c1 | . | . | . | . | . | .
COc1cc(OC)c2c(O)c3c(c(-c4c5c(c(O)c6c(OC)cc(OC)cc46)CO[C@@H](C)[C@H]5O)c2c1)[C@H](O)[C@H](C)OC3 | . | . | . | 35.5µM | ? | ?
O=C1/C(=C/c2cccs2)SC(=S)N1NS(=O)(=O)c1ccccc1 | . | . | ? | . | . | .
CCCn1c2c(c(O)c(C(=O)NCCCN(CC)CC)c1=O)CCCC2 | . | . | . | . | . | .

Source: PubChem (National Center for Advancing Translational Sciences (NCATS))
